Compound activity (PubChem BioAssay)
tim23-1 inh – growth inhibitors of tim23-1 mutant yeast | AID 463212 | S. cerevisiae tim23-1 growth, BacTiter-Glo luminescence, 24 h | actives 1.3% (n = 330,000) | inhibition, % at 20 µM;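 active means growth inhibition of the mutant yeast at or above 50%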;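 further: temperature-sensitive mutant grown at 25 °C; plate controls were DMSO-treated mutant yeast for no effect and medium wells lacking yeast for full effect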
MPTP inh – inhibitors of mitochondrial permeability transition pore | inhibition, % at 10 µM | AID 602449 | actives 1.4% (n = 360,000) | isolated mouse mitochondria, Ca2+ swelling absorbance, 30 min;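 active means inhibition of 50% or more, scaled per plate between neutral and stimulator controls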;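 further: 0% = DMSO wells given calcium and 100% = 1 mM EGTA wells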
Mdm2 MdmX PPI – inhibitors of human Mdm2/MdmX interaction. SaOS-2 split-luciferase Mdm2/MdmX complementation, luminescence. inhibition, % at 8 µM. actives 3% (n = 330,000);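 active means inhibition of at least 50% at 8 µM in the primary screen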
tim10-1 inh – growth inhibitors of tim10-1 mutant yeast. S. cerevisiae tim10-1 ts strain growth, BacTiter-Glo, 24 h. inhibition, % at 20 µM. actives 2.2% (n = 330,000);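 active means inhibition of at least 40%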;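 further: mutant grown at 25 °C; 0% = DMSO wells with yeast and 100% = wells holding no yeast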
TIM10 inh – inhibits growth of TIM10 yeast strain. S. cerevisiae TIM10 strain growth, BacTiter-Glo luminescence, 24 h. inhibition, % at 10 µM. actives 1.4% (n = 330,000). AID 463195;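 active means inhibition of 40% or more at the single tested concentration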;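 further: wild-type TIM10 isogenic control strain grown at permissive 25 °C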
tim10-1 confirm – tim10-1 yeast growth inhibition, confirmed | S. cerevisiae tim10-1 ts strain growth, BacTiter-Glo, 24 h | actives 56% (n = 7,400) | shares compounds with tim10-1 inh | AID 463213 | inhibition, % at 20 µM;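 active means inhibition of yeast growth at or above a set limit in either of two repeat tests at 20 µM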;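 further: tim10-1 mutant grown at permissive 25 °C to find synthetic lethal compounds; 0% = DMSO yeast wells and 100% = medium wells without yeast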
TIM10 conf – TIM10 yeast growth inhibition, confirmed; actives 63% (n = 4,600); inhibition, % at 10 µM; AID 463215; shares compounds with TIM10 inh; S. cerevisiae tim10 strain growth, BacTiter-Glo luminescence, 24 h;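 active means inhibition of yeast growth at or above a set limit in either of two replicates at 10 µM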;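 further: this counterscreen used the strain with wild-type TIM10; 0% = yeast with DMSO and 100% = medium wells lacking yeast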
tim23-1 confirm – confirmation of tim23-1 mutant yeast growth inhibitors; shares compounds with tim23-1 inh; S. cerevisiae tim23-1 growth, BacTiter-Glo luminescence, 24 h; inhibition, % at 20 µM; actives 83% (n = 4,400);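 active means inhibition above about 39% in either of two replicate wells at 20 µM, limit read from the data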;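 further: temperature-sensitive tim23-1 mutant grown at 25 °C; 0% = DMSO wells with yeast and 100% = medium wells without yeast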
Mdm2-MdmX conf – human Mdm2/MdmX binding inhibition, confirmed | shares compounds with Mdm2 MdmX PPI | luminescent assay | inhibition, % at 8 µM | actives 55% (n = 10,000); in the data active means inhibition above about 40%
FLuc counter – full-length luciferase inhibition in Mdm2/MdmX counter-screen. shares compounds with Mdm2 MdmX PPI. SaOS-2 full-length luciferase counterscreen, luminescence. inhibition, % at 8 µM. actives 77% (n = 6,200);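 active means mean inhibition at 8 µM reaching about 37%, which flags the compound as non-specific, limit read from the data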;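 further: p53-null SaOS-2 cells with luciferase driven by a doxycycline-inducible promoter; compound on cells about two nights before reading with doxycycline added after day one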
Numbers without * were called inactive; x = not tested or not shown; + = active, no number. In the library only some 6.3% were active in any assay of this set; here they are far more common.

SMILES | tim23-1 inh | MPTP inh | Mdm2 MdmX PPI | tim10-1 inh | TIM10 inh | tim10-1 confirm | TIM10 conf | tim23-1 confirm | Mdm2-MdmX conf | FLuc counter
Cc1nc([N+](=O)[O-])c(Br)n1CC(=O)c1ccc(Br)cc1 | 40 | 0 | 63* | 48* | 40 | 35* | 40* | x | 10 | x
Cc1ccc(NC2=C/C(=N\S(=O)(=O)c3cccs3)c3ccccc3C2=O)c(C)c1 | 36 | 8 | 84* | 74* | 60* | 49* | -5 | x | 100* | 52*
COc1ccc2c(c1)sc1nc(-c3ccccc3)cn12 | 60* | 3 | 84* | 40* | -1 | 19 | x | 67* | 70* | 114*
O=C1/C(=C/c2ccccc2)SC(=S)N1CC(=O)N1CCCCC1c1cccnc1 (stereo unspecified) | 47 | -1 | 85* | 47* | 17 | 16 | x | x | 32 | 21
O=[N+]([O-])c1ccccc1C1Nc2cccc3cccc(c23)N1 | 49 | 1 | 93* | 85* | 57* | 76* | 69* | x | 42* | 27
COCCCNC(=O)c1ccc2sc(C3=C[C@@H](O)[C@@H](O)[C@@H](CO)O3)nc2c1 | x | -2 | x | x | x | x | x | x | x | x
CCCC(CCC)=NNc1ccc(S(=O)(=O)Nc2ccccc2OC)cc1[N+](=O)[O-] | 10 | 7 | 11 | 16 | -3 | x | x | x | x | x
CC1(C(=O)NS(=O)(=O)c2cccc(F)c2)CCN1C(=O)CC1CCCCC1 (stereo unspecified) | x | 2 | x | x | x | x | x | x | x | x
COc1ccc(C(=O)NNC(=O)c2ccccn2)cc1 | 51* | 0 | 98* | 52* | 33 | 40* | x | 42* | 94* | 22
O=c1c(Cl)c(Cl)cnn1Cc1nnc(-c2ccccc2Br)o1 | 78* | 0 | 100* | 63* | 44* | 67* | 50* | 77* | 100* | 54*
Nc1nc(N)c2cc(Sc3ccc4ccccc4c3)ccc2n1 | 59* | 40 | 100* | 89* | 17 | 84* | x | 68* | 62* | 38*
CC(Oc1ccc(Br)cc1)C(=O)Nc1nc(-c2ccccn2)cs1 (stereo unspecified) | 70* | -1 | 80* | 45* | 37 | 19 | x | 50* | 71* | 35
CCCNC(=S)Nc1cccc(C(F)(F)F)c1 | 31 | 0 | -20 | 7 | 21 | x | x | x | x | x
CCOc1cccc(/C=N/Nc2ccc(S(=O)(=O)N(CC)CC)cn2)c1O | 20 | 2 | 81* | 41* | 28 | 27 | x | x | 85* | 55*
Cc1cc(N/N=C/c2ccccc2O)nc(-c2ccccc2O)n1 | 32 | 6 | 72* | 50* | 41* | 32* | 4 | x | 72* | 46*
C/C(=N\NC(=O)c1ccc(CN2CCc3ccccc3C2)cc1)c1ccccc1O | 74* | 0 | 55* | 47* | 45* | 29 | 48* | 79* | 65* | 85*
CCOC(=O)c1ccccc1NC(=O)COC(=O)C(CC)Oc1ccccc1 (stereo unspecified) | x | 0 | x | x | x | x | x | x | x | x
O=C1/C(=C/c2ccccc2Cl)SC(=S)N1CCC(=O)N1CCCCC1CCO (stereo unspecified) | 49 | -1 | 53* | 46* | 29 | 28 | x | x | 24 | x
COc1cc(-c2nc(C(=O)NCC3CCCO3)cc3c2[nH]c2ccccc23)cc(OC)c1OC (stereo unspecified) | 36 | 0 | 86* | 42* | 18 | 19 | x | x | 54* | 56*
CCCCN(C(=O)C1CCCO1)c1c(N)n(CCC)c(=O)[nH]c1=O (stereo unspecified) | -6 | 1 | 26 | -15 | 2 | x | x | x | x | x
COc1ccc(/C=N/Nc2ccc(C(=O)O)cc2)c(OC)c1OC | 19 | 2 | 7 | 21 | -7 | x | x | x | x | x
N/C(=N\OC(=O)c1cccc(Cn2cc(C(F)(F)F)ccc2=O)c1)c1ccc(Cl)cc1 | 51* | 3 | 76* | 44* | 3 | 56* | x | 60* | 47* | 83*
O=C(OCC(=O)c1ccc[nH]1)c1ccc(S(=O)(=O)C(F)F)cc1 | x | 0 | x | x | x | x | x | x | x | x
CCC(C)Nc1nc(N)c([N+](=O)[O-])c(Nc2ccccc2OC)n1 (stereo unspecified) | 53* | 6 | 59* | 43* | 23 | 17 | x | 49* | 24 | x
COc1ccc(C)cc1N(C(=O)c1ccc(C#N)cc1)C1=NC(C)(C)CS1 | 11 | 0 | 14 | 40 | 5 | -3 | x | x | x | x
SMILES | tim23-1 inh | MPTP inh | Mdm2 MdmX PPI | tim10-1 inh | TIM10 inh | tim10-1 confirm | TIM10 conf | tim23-1 confirm | Mdm2-MdmX conf | FLuc counter
Oc1c(I)cc(Cl)c2cccnc12 | 70* | 3 | 92* | 67* | 56* | 56* | 70* | 73* | 58* | 51*
CCCS(=O)(=O)NC(=O)C1(C)CCN(C(=O)c2ccco2)C1 (stereo unspecified) | x | 41 | x | x | x | x | x | x | x | x
CC(C)Oc1ccc2ccccc2c1CNC[C@H]1O[C@@H](n2ccc(N)nc2=O)[C@H](O)[C@@H]1O | x | 1 | x | x | x | x | x | x | x | x
Cc1ccc(C)c(SCC(=O)OC/C(O)=C(\C#N)c2nc3ccccc3[nH]2)c1 | x | -2 | x | x | x | x | x | x | x | x
CCc1nc2ccc(C(=O)N3CCN(C(=O)c4ccco4)CC3)cn2c1N(C)C(=O)COc1ccccc1 | x | -2 | x | x | x | x | x | x | x | x
Cc1ccc(S(=O)(=O)CC(=O)N(CCCN2CCOCC2)c2nc3c(F)cccc3s2)cc1 | -12 | -4 | 2 | -12 | -6 | x | x | x | x | x
CN(C)CCCN(C(=O)c1ccc2c(c1)OCCO2)c1nc2cc3c(cc2s1)OCO3 | 8 | -1 | 35 | 10 | 7 | x | x | x | x | x
COCCNC(=O)C1(C)Cc2c(-c3cccc(C(F)(F)F)c3)ccnc2O1 (stereo unspecified) | x | 0 | x | x | x | x | x | x | x | x
CC(=O)c1ccc(NS(=O)(=O)c2ccc(C)cc2)cc1 | 9 | -1 | 2 | 20 | 28 | x | x | x | x | x
Cc1[nH]nc2c1C(c1cc(Br)cs1)C(C#N)=C(N)O2 (stereo unspecified) | 61* | 0 | 70* | 53* | 30 | 35* | x | 45* | 30 | x
CN(C)c1nc(N)nc(CSc2nc3cc(Cl)ccc3o2)n1 | 11 | 1 | -10 | -7 | -2 | x | x | x | x | x
CCc1ccc(/C=C/C(=O)c2c(C)cc(C)[nH]c2=O)cc1 | 33 | 0 | 72* | 45* | 16 | 38* | x | x | 48* | 31
CCOc1cc(C(=O)O/N=C(\N)c2ccc([N+](=O)[O-])cc2)cc(OCC)c1OCC | 16 | 2 | 67* | 61* | 46* | 49* | 42* | x | 46* | 92*
